This note sets out measurements from PubChem BioAssay AID894 (National Center for Advancing Translational Sciences (NCATS), 2007).

Molecules are shown by their SMILES. Several values for one entry are separate records, joined by “and”; a condition that tells them apart may be missing. Equal values may be shown once. Screen size: about 150,000 compounds; about 6,500 (4.3%) were called active. Inconclusive results (about 12%) are left out. For the sample, actives were picked, then their nearest neighbours and some compounds at random. A number with no mark means an inactive call. Calls come from the whole dose curve; as a rule, active = well fitted inhibition curve with a large enough effect (not every such curve was filed as active); inconclusive = small, poorly fitted or top-dose-only effect, or another doubt; inactive = no such curve, though single readings can be large or run the other way.
% is set by controls: 0 for no effect and ±100 for the full control effect; potency is the fitted concentration of half-maximal effect.

In this assay the target is 15-hydroxyprostaglandin dehydrogenase [NAD(+)] (Homo sapiens) (UniProt P15428). As to the kind of experiment: qHTS Assay for Inhibitors of HPGD (15-Hydroxyprostaglandin Dehydrogenase). Particulars: purified HPGD, NADH fluorescence kinetic, PGE2 substrate; activity change, negative = inhibition: active compounds read low. From the text: Human 15-Hydroxyprostaglandin dehydrogenase (HPGD) catalyzes the inactivation of prostaglandin E2, and plays a major role in cancer biology by antagonizing the oncogenic potential of cyclooxygenase type 2 (COX2). Assays are available, based on absorbance/fluorescence increase of NADH with the substrate 15-OH prostaglandin E2. References 1. Myung SJ, Rerko RM, Yan M, Platzer P, Guda K, Dotson A, Lawrence E, Dannenberg AJ, Lovgren AK, Luo G, Pretlow TP, Newman RA, Willis J, Dawson D, Markowitz SD. 15-Hydroxyprostaglandin dehydrogenase is an in vivo suppressor of colon tumorigenesis. […] 2. Yan M, Rerko RM, Platzer P, Dawson D, Willis J, Tong M, Lawrence E, Lutterbaugh J, Lu S, Willson JK, Luo G, Hensold J, Tai HH, Wilson K, Markowitz SD. 15-Hydroxyprostaglandin dehydrogenase, a COX-2 oncogene antagonist, is a TGF-beta-induced suppressor of human gastrointestinal cancers. Proc Natl Acad Sci U S A. 2004 Dec 14;101(50):17468-73. 3. Yang L, Amann JM, Kikuchi T, Porta R, Guix M, Gonzalez A, Park KH, Billheimer D, Arteaga CL, Tai HH, Dubois R, Carbone DP, Johnson DH. Inhibition of Epidermal Growth Factor Receptor Signaling Elevates 15-Hydroxyprostaglandin Dehydrogenase in Non-Small-Cell Lung Cancer. Cancer Res. 2007 Jun 15;67(12):5587-5593. Inhibition of HPGD activity was screened by utilizing prostaglandin as an electron donor and NAD+ as an electron acceptor/cofactor. An increase in the fluorescence intensity due to conversion of NAD+ to NADH was used to measure the enzyme activity. NIH Chemical Genomics Center [NCGC] Structural Genomics Consortium [SGC]
Chain of 15-hydroxyprostaglandin dehydrogenase [NAD(+)] (Homo sapiens) (P15428 whole entry, looked up): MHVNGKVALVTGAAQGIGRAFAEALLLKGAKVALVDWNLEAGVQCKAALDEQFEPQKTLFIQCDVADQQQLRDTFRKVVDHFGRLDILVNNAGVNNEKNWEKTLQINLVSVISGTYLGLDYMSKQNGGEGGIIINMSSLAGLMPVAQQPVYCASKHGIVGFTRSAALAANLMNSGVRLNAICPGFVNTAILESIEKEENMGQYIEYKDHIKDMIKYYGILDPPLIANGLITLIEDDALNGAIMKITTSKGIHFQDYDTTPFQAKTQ
Buffer: 50 mM Tris-HCl, 0.01% Tween 20, pH 8. Enzyme Buffer: 50 mM Tris-HCl, 0.5 mM NAD+ and 0.01% Tween 20, pH 8. Reagents/Controls: Buffer in columns 3 and 4 as negative control (no enzyme). Substrate/cofactor solution: 1 mM NAD+ and 30 uM prostaglandin (Sigma, prostaglandin E2, # P5640) final concentrations dispensed throughout the plate. Enzyme: 20 nM HPGD final concentration in columns 1, 2, 5-48. Column 1 and 2 is neutral (100% activity). A titration of control inhibitor GW5074 (G6416 Sigma-Aldrich, St. Louis, MO) top concentration 10 mM in DMSO, then 1:2 dilution for a total of 16 concentrations in duplicate) was pin-transferred into column 2. Assay Steps: Three uL of enzyme were dispensed to 1536-well Greiner black solid bottom plates. Compounds and control inhibitor (23 nL) were transferred via Kalypsys PinTool. The plates were incubated for 15 min at room temperature, and then 1 uL of substrate/cofactor solution was added to start the reaction. The plates were immediately transferred to and read 5 times every 30 seconds on ViewLux High-throughput CCD imager (Perkin-Elmer) using 360 nm excitation and 450 nm emission fluorescence protocol. The fluorescence intensity difference between the last and the first time points was used to compute reaction progress.
(Quantitative high-throughput screening tests each substance at several concentrations.)
Consider `CCOc1ccc2nc(C(=O)N3CCCC(C)C3)sc2c1` (configuration not stated), for which the Potency was 7.94 µM (active).

Regarding `COCCCNC(=O)COc1cc(C)c(Cl)c(C)c1`, the activity change, negative = inhibition was -21.9%. With `CC1CN(S(=O)(=O)c2ccc(C(=O)NN3CCN(C)CC3)cc2)CC(C)O1` (configuration not stated), the activity change, negative = inhibition is -9.75%.

As for `COC(=O)c1sc(=S)n(-c2ccccc2)c1N`, the Potency was 14.1 µM (active). As to `Cn1nnc2cc(C(=O)NCCC3=CCCCC3)ccc21`, the activity change, negative = inhibition is -28.7%.

Turning to `CCCCCCCCCOC1OC(CO)C(O)C(O)C1NC(C)=O` (configuration not stated), the activity change, negative = inhibition is -3.92%.

Turning to `c1ccc(CSc2nnc(-c3ccco3)c(-c3ccco3)n2)cc1`, the Potency was 4.47 µM (active).

Consider `Cn1c(=O)c2c(nc(Br)n2CCSc2nc3ccccc3o2)n(C)c1=O`, for which the Potency is 31.6 µM (active).

For `O=C(N/N=C/c1coc2ccccc2c1=O)c1cc2ccccc2o1`, the activity change, negative = inhibition is -20%.

As for `Cc1cc2cc(CNC(=O)c3cccs3)ccc2[nH]1`, the Potency is 7.08 µM (active).

Consider `Fc1ccc2nc(N3CCCCC3)sc2c1`, for which the activity change, negative = inhibition was -12.2%. On the same count and under the same terms, the figure for `CC(=O)NC1=NN(C(C)=O)C(C)(CCS(=O)(=O)c2ccc(Cl)c(Cl)c2)S1` (configuration not stated) is -9.18%. Consider `CC(=O)Nc1ccc(C(=O)OCC(=O)Nc2ccc([N+](=O)[O-])cc2C(F)(F)F)cc1`, for which the activity change, negative = inhibition is -4.2%.

With `CCC(C(=O)OCC(=O)Nc1ccc(C(=O)Nc2ccc(OC)cc2)cc1)c1ccccc1` (configuration not stated), the activity change, negative = inhibition is -12.4%. On the same count and under the same terms, under `COc1ccc(S(=O)(=O)Nc2ccc3oc(C)c(C(C)=O)c3c2)cc1` stands -11.3%; under `Cc1ccc(S(=O)(=O)N2CCC(N3CCCCCC3)CC2)cc1`, -7.84%; under `CC(=O)NS(=O)(=O)c1ccc(NC(=O)C2C3C=CC(C3)C2C(=O)O)cc1` (configuration not stated), -3.59%. For `CS(=O)(=O)Nc1ccc(C(=O)N2CCCC2)cc1`, the Potency is 20 µM (active). For the compound `COC(=O)c1ccc(/C=N\n2c(C)nnc2C)cc1`, the activity change, negative = inhibition is -12.4%. On to `CC(C)c1ccc(Nc2ncccc2C#N)cc1`, for which the Potency was 25.1 µM (active).

Regarding `CC(NC(=O)CCC(=O)N1CCN(S(=O)(=O)c2ccc(Cl)cc2)CC1)c1ccccc1` (configuration not stated), the activity change, negative = inhibition was -5.29%. Consider `COC(=O)C1=C(C(=O)OC)[C@@H]2N(C)c3ccccc3[C@@]23C[C@@H](C(=O)OC)N(S(=O)(=O)c2cccs2)C3=N1`, for which the activity change, negative = inhibition is -9.16%. As to `Cc1ccc(N(CC(O)CN2CCCC2)S(=O)(=O)c2ccccc2)cc1` (configuration not stated), the activity change, negative = inhibition was -2.29%. As to `COc1ccc(C/C(C)=N/NC(=O)c2ccncc2)cc1`, the activity change, negative = inhibition is -13.4%. On the same count and under the same terms, the figure for `O=C(C/C(=N\NC(=O)c1ccccc1Br)C(F)(F)F)c1cccs1` is -18.1%.

Regarding `O=C(CN1CCN(c2ccc(O)cc2)CC1)NC1CCCc2ccccc21` (configuration not stated), the activity change, negative = inhibition is -19.6%. In the case of `COC(=O)CCNc1ccc2c(c1)OCCO2`, the activity change, negative = inhibition is -9.02%. For `O=c1onc(-c2cccs2)n1Cc1ccccc1`, the activity change, negative = inhibition was -5.59%. For `CC(=O)Nc1cc(C(=O)O)ccc1S(=O)(=O)c1ccc(Cl)cc1`, the activity change, negative = inhibition is -9.11%. Turning to `CC1=C[C@H]2Cc3cc(C)cc(C)c3S(=O)(=O)[C@@H]2C=C1`, the activity change, negative = inhibition is -8.5%. Regarding `Oc1ccc(Br)cc1C=Nc1ccc2[nH]ncc2c1`, the activity change, negative = inhibition is -20.6%. For the compound `Cc1c(C(=O)NCC2CCCO2)sc2nc(-c3ccccc3)cn12` (configuration not stated), the Potency is 28.2 µM (active). Take `COc1ccc(Cl)cc1NC(=O)Cn1nc(-c2ccc(C)cc2)n(C)c1=S`: the activity change, negative = inhibition was -0.416%. For the compound `COc1cccc([C@@H]2Oc3ccc(Br)cc3C(=O)[C@H]2OC(=O)NCc2ccc3c(c2)OCO3)c1`, the activity change, negative = inhibition is -12.1%. With `CSc1ccccc1NC(=O)Cc1ccc(Br)cc1`, the activity change, negative = inhibition is -10.6%.

Regarding `COc1ccc(C(=O)NC2(C(F)(F)F)NC(=O)N(CCCc3ccccc3)C2=O)c(OC)c1OC` (configuration not stated), the activity change, negative = inhibition was -2.88%. On to `CC[C@H](C)[C@@H](NC(=O)O[C@@H]1C(=O)c2cc(OC)ccc2O[C@H]1c1cccc(OC)c1)C(=O)OC`, for which the activity change, negative = inhibition was -14.9%. Turning to `Cc1cc(NC(=O)COC(=O)COc2ccc(Cl)cc2C)c([N+](=O)[O-])cc1C`, the activity change, negative = inhibition was -9.4%. Consider `CCC(CC)c1nnc(NC(=O)/C=C/c2ccco2)s1`, for which the activity change, negative = inhibition was -29.6%. Take `Cn1c(=NC(=O)c2cnccn2)sc2ccccc21`: the activity change, negative = inhibition was -8.2%. On the same count and under the same terms, the figure for `C=CCn1cc(C(=O)NCc2ccc(Cl)cc2)c(=O)c2cc(S(=O)(=O)N(CC)CC)ccc21` is 15.1%. On to `COc1ccc(CNC(=O)CCCn2nc(C)c([N+](=O)[O-])c2C)cc1`, for which the activity change, negative = inhibition is -13.5%. Regarding `CC1(C)CC(=O)C(N=Nc2ccc(S(=O)(=O)N3CCCCCC3)cc2)=C(O)C1`, the Potency was 25.1 µM (active). Regarding `Cc1nnc(-c2ccc(Oc3ccc(C)c(C)c3)c([N+](=O)[O-])c2)o1`, the Potency is 10 µM (active). On to `CC(C)(C)c1nc(NCC2CCCO2)c2nnn(Cc3ccccc3)c2n1` (configuration not stated), for which the activity change, negative = inhibition was -9.49%. As to `COc1ccc(-c2nc3c(c4c2C[C@H](c2ccccc2)OC4)CN(C(=O)c2cccnc2)CC3)c(C)c1`, the activity change, negative = inhibition is -9.44%. With `COC(=O)C(C(=O)OC)C1c2ccccc2C=C(C2CC2)N1C(=O)OC` (configuration not stated), the activity change, negative = inhibition was -11% and -4.45%.
